Laboratory results published in PubChem BioAssay.
Unmarked numbers belong to inactive results. For some assays here: Measured potencies and affinities stand elsewhere. The source made the active and inactive calls. Unless noted, no rule for the calls is given here.

Assays:
[1] = antimalarial activity against Dd2 strain (AID 2302;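 active = growth inhibition above 50% at the single 2 µM test dose, taken to imply half-maximal potency below 2 µM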;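 also: 0% = DMSO untreated growth and 100% = chloroquine plus artemisinin killed control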); settings: P. falciparum Dd2 in RBCs, LDH growth readout, 72 h; at 2 µM; stronger effect = higher value
[2] = human hepatoma cell viability loss – ATP luminescence, cytotoxicity control for P. falciparum antimalarial project, primary screen (AID 2303;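 active = inhibition above 50%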;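 also: 0% = DMSO wells and 100% = digitonin-killed cells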); settings: HepG2 viability, 24-48 h, at 10 µM, stronger effect = higher value
[3] = target: L-lactate dehydrogenase (Plasmodium falciparum (isolate CDC / Honduras)) (UniProt Q27743); assay: PfLDH activity inhibition – cell lysate, 3D7 strain, counter-screen for P. falciparum growth inhibition project (AID 2304);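 also: 0% = vehicle and 100% = reference inhibitor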; settings: P. falciparum 3D7 crude extract, LDH APAD/NBT absorbance; at 2 µM; stronger effect = higher value
Chain of L-lactate dehydrogenase (Plasmodium falciparum (isolate CDC / Honduras)) (Q27743 whole entry, looked up): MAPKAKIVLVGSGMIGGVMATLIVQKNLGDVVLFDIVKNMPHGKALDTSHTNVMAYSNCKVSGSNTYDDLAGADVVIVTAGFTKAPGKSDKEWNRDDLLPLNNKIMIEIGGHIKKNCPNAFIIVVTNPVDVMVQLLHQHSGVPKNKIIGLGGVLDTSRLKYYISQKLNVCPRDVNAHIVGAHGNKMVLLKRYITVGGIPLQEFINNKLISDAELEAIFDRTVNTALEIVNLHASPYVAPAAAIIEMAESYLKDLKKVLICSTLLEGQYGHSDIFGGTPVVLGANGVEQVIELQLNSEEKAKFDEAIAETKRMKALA

[4] = inhibition of 3D7 malaria parasite growth – strain 3D7 (AID 2306);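 also: 0% = DMSO wells and 100% = chloroquine plus artemisinin control wells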; settings: P. falciparum 3D7 erythrocytic growth, LDH absorbance, 72 h; at 2 µM; stronger effect = higher value
[5] = target: Calcium-dependent protein kinase 1 (Plasmodium falciparum (isolate 3D7)) (UniProt P62344); assay: PfCDPK1 kinase inhibitors, biochemical, TCAMS library (AID 1159585; cut-off not given, nearly all actives have IC50 up to about 0.98 µM;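 also: inhibitors leave more ATP so luminescence rises with inhibition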); settings: recombinant PfCDPK1, Kinase-Glo ATP depletion luminescence
Chain of Calcium-dependent protein kinase 1 (Plasmodium falciparum (isolate 3D7)) (P62344 whole entry, looked up): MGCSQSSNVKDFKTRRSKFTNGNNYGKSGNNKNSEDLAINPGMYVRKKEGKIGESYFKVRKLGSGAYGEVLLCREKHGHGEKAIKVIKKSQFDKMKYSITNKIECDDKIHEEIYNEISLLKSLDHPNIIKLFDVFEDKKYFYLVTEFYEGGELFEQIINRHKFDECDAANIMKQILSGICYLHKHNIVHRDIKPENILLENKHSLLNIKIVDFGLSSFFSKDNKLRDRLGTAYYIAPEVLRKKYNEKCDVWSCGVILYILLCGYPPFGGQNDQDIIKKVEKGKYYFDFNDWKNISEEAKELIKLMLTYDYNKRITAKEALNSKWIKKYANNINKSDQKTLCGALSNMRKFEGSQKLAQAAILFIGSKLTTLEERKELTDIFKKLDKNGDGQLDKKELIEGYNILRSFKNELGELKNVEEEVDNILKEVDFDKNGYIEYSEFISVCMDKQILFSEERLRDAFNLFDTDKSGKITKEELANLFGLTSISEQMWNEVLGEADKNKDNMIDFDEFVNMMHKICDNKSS

[6] = target: Plasmodium falciparum protein kinase 6 (PK6, PF3D7_1337100) (UniProt Q8IDW1); assay: PfPK6 kinase inhibitors, biochemical, TCAMS library (AID 1159586); settings: recombinant PfPK6, Kinase-Glo ATP depletion luminescence
Chain of Plasmodium falciparum protein kinase 6 (PK6, PF3D7_1337100) (Q8IDW1 1-305): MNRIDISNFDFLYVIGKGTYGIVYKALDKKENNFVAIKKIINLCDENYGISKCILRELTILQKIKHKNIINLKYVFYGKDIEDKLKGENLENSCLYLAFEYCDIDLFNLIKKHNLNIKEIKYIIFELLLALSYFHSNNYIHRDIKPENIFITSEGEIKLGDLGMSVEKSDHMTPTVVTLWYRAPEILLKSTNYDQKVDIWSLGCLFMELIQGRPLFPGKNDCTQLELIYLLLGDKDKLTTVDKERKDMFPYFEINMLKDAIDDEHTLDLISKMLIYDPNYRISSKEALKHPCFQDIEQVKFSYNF

[7] = target: Protein kinase 7 (PK7), Plasmodium falciparum 3D7 (PF3D7_0213400) (UniProt Q7YTF7); assay: inhibition of Plasmodium PK7 catalytic activity – biochemical, TCAMS antimalarial set, Kinase-Glo luminescence (AID 1159587); settings: recombinant PfPK7, Kinase-Glo ATP depletion luminescence
Chain of Protein kinase 7 (PK7), Plasmodium falciparum 3D7 (PF3D7_0213400) (Q7YTF7 1-343): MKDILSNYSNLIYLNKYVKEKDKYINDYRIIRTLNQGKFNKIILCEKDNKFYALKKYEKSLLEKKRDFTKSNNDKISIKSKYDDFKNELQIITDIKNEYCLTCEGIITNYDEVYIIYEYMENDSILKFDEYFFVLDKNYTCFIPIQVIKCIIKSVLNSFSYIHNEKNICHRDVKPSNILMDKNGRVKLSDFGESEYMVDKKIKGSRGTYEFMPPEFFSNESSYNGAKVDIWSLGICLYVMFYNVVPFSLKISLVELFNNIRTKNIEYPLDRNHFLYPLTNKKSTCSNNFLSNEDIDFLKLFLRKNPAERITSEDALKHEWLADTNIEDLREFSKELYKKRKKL

[8] = target: Calcium-dependent protein kinase 4 (Plasmodium falciparum (isolate 3D7)) (UniProt Q8IBS5); assay: PfCDPK4 kinase inhibitors, biochemical, TCAMS library (AID 1159588; cut-off not given, nearly all actives have IC50 up to about 0.91 µM); settings: recombinant PfCDPK4, Kinase-Glo ATP depletion luminescence
Chain of Calcium-dependent protein kinase 4 (Plasmodium falciparum (isolate 3D7)) (Q8IBS5 whole entry, looked up): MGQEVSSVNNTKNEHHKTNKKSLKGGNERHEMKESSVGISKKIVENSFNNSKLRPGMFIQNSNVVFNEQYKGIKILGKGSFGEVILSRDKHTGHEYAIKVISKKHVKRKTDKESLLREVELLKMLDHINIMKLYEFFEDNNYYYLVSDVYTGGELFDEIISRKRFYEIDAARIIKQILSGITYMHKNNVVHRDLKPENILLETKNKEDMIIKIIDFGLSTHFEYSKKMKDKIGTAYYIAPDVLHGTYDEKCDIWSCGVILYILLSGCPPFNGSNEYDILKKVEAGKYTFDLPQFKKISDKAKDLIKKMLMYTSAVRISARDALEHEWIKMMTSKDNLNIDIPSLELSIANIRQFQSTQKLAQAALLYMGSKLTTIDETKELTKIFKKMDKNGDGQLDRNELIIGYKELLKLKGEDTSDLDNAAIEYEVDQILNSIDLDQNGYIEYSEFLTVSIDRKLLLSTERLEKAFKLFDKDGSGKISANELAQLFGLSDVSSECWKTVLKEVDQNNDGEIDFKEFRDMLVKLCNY

| SMILES | growth inhibition [1] | inhibition [2] | inhibition [3] [%] | growth inhibition [4] | outcome [5] | outcome [6] | outcome [7] | outcome [8] |
| --- | --- | --- | --- | --- | --- | --- | --- | --- |
| Cc1cccc(CC(N)=NCCCCCCN=C(N)Cc2cccc(C)c2)c1 | 97% (active) | 12% | 3 | 97% (active) | inactive | inactive | inactive | inactive |
| c1ccc2c(NCCCCCCCCNc3ccnc4ccccc34)ccnc2c1 | 35% | 57% (active) | -1 | 101% (active) | inactive | inactive | inactive | inactive |
| Cc1c(C(=O)[C@@H]2C[C@H]2CN2CCC(N3CCCCC3)CC2)sc2ccccc12 | 19% | 35% | -1 | 94% (active) | inactive | inactive | inactive | inactive |
| CS(=O)(=O)Nc1cccc(-c2cnc3[nH]cc(-c4ccc(CCC(=O)O)cc4)c3c2)c1 | 78% (active) | 7% | 2 | 98% (active) | inactive | inactive | inactive | inactive |
| c1ccc2[nH]c(-c3ccc(-c4ccc(CN5CCN(c6ccncc6)CC5)cc4)cc3)nc2c1 | 100% (active) | 48% | -3 | 101% (active) | inactive | inactive | inactive | inactive |
| CCNC(=O)c1ccc(-n2nc(C)cc2-c2ccccc2)cc1 | 54% (active) | 11% | 2 | 89% (active) | inactive | inactive | inactive | inactive |
| Cc1cc(Nc2ccc(Oc3ccc(Cl)cc3)cc2)nc(N)n1 | 71% (active) | 49% | 7 | 101% (active) | inactive | inactive | inactive | inactive |
| CCCCc1cc(O)c2c(c1)OC(C)(C)C=C2C1=CCN(Cc2ccccc2)CC1 | 3% | 9% | -5 | 98% (active) | inactive | inactive | inactive | inactive |
| CCN1CCCC1CN(Cc1ccc(-c2ccc(C(F)(F)F)cc2)cc1)C(=O)Cn1c(CCc2cccc(F)c2F)nc(=O)c2ccccc21 (stereo not given) | 51% (active) | 40% | 2 | 94% (active) | inactive | inactive | inactive | inactive |
| O=C(NCc1cccc(OC(F)(F)F)c1)c1cnc2c(c1)nc(-c1cnc(-c3ccccc3)[nH]1)n2CCc1cnc[nH]1 | 47% | 0% | -10 | 99% (active) | inactive | inactive | inactive | inactive |
| Cc1ccc(C)c2c1[nH]c1ccc(C3=NCCN3)cc12 | -6% | 29% | -3 | 100% (active) | inactive | inactive | inactive | inactive |
| O=C(NC1CCN(Cc2ccccc2)CC1)c1csc2nc(-c3ccc(Cl)cc3)cn12 | 14% | 19% | -10 | 98% (active) | inactive | inactive | inactive | inactive |
| O=C(Nc1cccc(CN2CCCN(Cc3ccc(O)cc3)CC2)c1)c1ccc(Cl)c(Cl)c1 | 81% (active) | 22% | -1 | 103% (active) | inactive | inactive | inactive | inactive |
| OC(CNC1CCCCC1)Cn1c2ccccc2c2ccccc21 (stereo not given) | 92% (active) | 11% | 0 | 97% (active) | inactive | inactive | inactive | inactive |
| N#CC(c1cccc(Cl)c1)c1ccc2c(C(F)(F)F)cc(C(F)(F)F)nc2n1 (stereo not given) | 97% (active) | 52% (active) | 4 | 96% (active) | inactive | inactive | inactive | inactive |
| Cc1nc(N)nc(N)c1-c1ccc(Br)c([N+](=O)[O-])c1 | 2% | 64% (active) | 2 | 95% (active) | inactive | inactive | inactive | inactive |
| CC(C)(C)c1ccc(CN2CCC(CNC(=O)c3cc(-c4ccccc4C(F)(F)F)cs3)C2)cc1 (stereo not given) | 11% | 61% (active) | -3 | 92% (active) | inactive | inactive | inactive | inactive |
| CCNc1cc(C)nc(Nc2ccc(F)cc2)n1 | 57% (active) | 1% | -7 | 101% (active) | inactive | inactive | inactive | inactive |
| CC(C)(C)C(Cn1ccnc1)NCc1cn[nH]c1-c1ccc(-c2ccccc2)cc1 (stereo not given) | 69% (active) | 15% | -2 | 98% (active) | inactive | inactive | inactive | inactive |
| N#Cc1cc(C(=O)c2cc(Br)ccc2O)cn(-c2cc(Cl)cc(Cl)c2)c1=O | 35% | 42% | -5 | 98% (active) | inactive | inactive | inactive | inactive |

| SMILES | growth inhibition [1] | inhibition [2] | inhibition [3] [%] | growth inhibition [4] | outcome [5] | outcome [6] | outcome [7] | outcome [8] |
| --- | --- | --- | --- | --- | --- | --- | --- | --- |
| CC(=O)Nc1ccc(CN(Cc2ccc(OC(C)(C)C)cc2)Cc2ccc3c(c2)OCCO3)cc1 | 75% (active) | 7% | 5 | 91% (active) | inactive | inactive | inactive | inactive |
| CCOCc1cn(CC(=O)c2ccc(-c3ccccc3)cc2)c(C)nc1=N | 72% (active) | 13% | 5 | 93% (active) | inactive | inactive | inactive | inactive |
| Cc1[nH]cc(Br)c(=O)c1-c1ccc(Oc2ccc(OC(F)(F)F)cc2)cc1 | 92% (active) | 22% | -2 | 96% (active) | inactive | inactive | inactive | inactive |
| CC(C)C1C(O)=C(c2ccc3ccccc3c2)C(=O)N1Cc1ccsc1 (stereo not given) | 82% (active) | 11% | 3 | 88% (active) | inactive | inactive | inactive | inactive |
| O=C(NCc1ccccc1)c1nn(CCCN2CCC(N3CCCC3)CC2)cc1-c1ccc(Cl)c(Cl)c1 | 89% (active) | 29% | 0 | 103% (active) | inactive | inactive | inactive | inactive |
| O=C(/C=C/c1ccc(Cl)c(Cl)c1)NCCCCCCN1CCN(C(=O)Nc2ccc(C(F)(F)F)cc2)CC1 | 44% | 42% | -1 | 100% (active) | inactive | inactive | inactive | inactive |
| CCS(=O)(=O)Nc1ccc2[nH]cc(C3CCN(CCC4CCN(C(=O)/C=C/c5ccc(Cl)c(Cl)c5)CC4)CC3)c2c1 | 94% (active) | 34% | -2 | 99% (active) | inactive | inactive | inactive | inactive |
| CC(CN1CCN(C)CC1)C(=O)Nc1ccc(-c2cccc(-c3nc4ccc(F)cc4[nH]3)c2)cc1 (stereo not given) | 99% (active) | 8% | 0 | 100% (active) | inactive | inactive | inactive | inactive |
| COc1ccc2nccc(N3CCC(NCCNS(=O)(=O)c4ccc5c(c4)NC(=O)CS5)C3)c2n1 (stereo not given) | 18% | 12% | 2 | 97% (active) | inactive | inactive | inactive | inactive |
| COc1ccc(CNCc2ccc(F)cc2)cc1-c1ccc(S(=O)(=O)NCCN2CCCC2)c(C)c1 | 56% (active) | 55% (active) | -2 | 98% (active) | inactive | inactive | inactive | inactive |
| COc1ccc(-c2nc3cccnc3n2CC(=O)Nc2cc(Cl)c(Cl)cc2Cl)c(OC)c1 | 17% | 99% (active) | 1 | 100% (active) | inactive | inactive | inactive | inactive |
| CC1CN=C(c2ccc(NC(=O)c3ccc(C(=O)Nc4ccc(C5=NCC(C)N5)cc4)cc3)cc2)N1 (stereo not given) | 100% (active) | 15% | -7 | 99% (active) | inactive | inactive | inactive | inactive |
| CC1(C)N=C(N)NC(NOCc2ccc(Cl)c(Cl)c2)=N1 | 27% | 5% | 2 | 96% (active) | inactive | inactive | inactive | inactive |
| CCC(=O)c1c(C)n(-c2ncnc3c2nc(C)n3-c2ccc(C)cc2C)c2ccccc12 | 78% (active) | -16% | -2 | 96% (active) | inactive | inactive | inactive | inactive |
| O=[N+]([O-])c1cccc(Nc2cncc(-c3ccc(CO)cc3)c2)c1 | 96% (active) | 16% | -5 | 85% (active) | inactive | inactive | inactive | inactive |
| CCCCN(CCCC)Cc1cc2ccccc2cc1O | 98% (active) | 9% | -6 | 100% (active) | inactive | inactive | inactive | inactive |
| COc1cc(NCC(O)CNc2cc(Cl)nc3ccccc23)nc2ccccc12 (stereo not given) | 99% (active) | 17% | -2 | 99% (active) | inactive | inactive | inactive | inactive |
| CSc1c(CNCCCNc2cc(=O)c3ccccc3[nH]2)[nH]c2ccccc12 | 21% | 0% | 2 | 87% (active) | inactive | inactive | inactive | inactive |
| CCN(CC)C(=NCCCCCCN=C(/N=C(\N)Nc1ccc(Cl)c(Cl)c1)N(CC)CC)/N=C(\N)Nc1ccc(Cl)c(Cl)c1 | 90% (active) | 1% | -3 | 94% (active) | inactive | inactive | inactive | inactive |
| CN(C)CCN(Cc1ccccc1-c1ccc(CNCCc2ccccc2)cc1)C(=O)c1ccccc1 | 97% (active) | 81% (active) | -3 | 95% (active) | inactive | inactive | inactive | inactive |
